Experimental data from ChEMBL document CHEMBL3988442, “University of Dundee, Small-Polar-MMV Screening Library” (2021).

Experiments:
[1] = biological target: T1, Aspartate--tRNA(Asp/Asn) ligase (Mycobacterium tuberculosis (strain ATCC 25618 / H37Rv)) (UniProt P9WFW3); experiment: Assay for Asp RNA synthetase-1 from Mycobacterium tuberculosis; format: functional; design: scale not given: direction of the effect not stated beside the values; conditions: 30 µM; further: in the data most compounds retested in dose-response had high values
T1 sequence (whole entry): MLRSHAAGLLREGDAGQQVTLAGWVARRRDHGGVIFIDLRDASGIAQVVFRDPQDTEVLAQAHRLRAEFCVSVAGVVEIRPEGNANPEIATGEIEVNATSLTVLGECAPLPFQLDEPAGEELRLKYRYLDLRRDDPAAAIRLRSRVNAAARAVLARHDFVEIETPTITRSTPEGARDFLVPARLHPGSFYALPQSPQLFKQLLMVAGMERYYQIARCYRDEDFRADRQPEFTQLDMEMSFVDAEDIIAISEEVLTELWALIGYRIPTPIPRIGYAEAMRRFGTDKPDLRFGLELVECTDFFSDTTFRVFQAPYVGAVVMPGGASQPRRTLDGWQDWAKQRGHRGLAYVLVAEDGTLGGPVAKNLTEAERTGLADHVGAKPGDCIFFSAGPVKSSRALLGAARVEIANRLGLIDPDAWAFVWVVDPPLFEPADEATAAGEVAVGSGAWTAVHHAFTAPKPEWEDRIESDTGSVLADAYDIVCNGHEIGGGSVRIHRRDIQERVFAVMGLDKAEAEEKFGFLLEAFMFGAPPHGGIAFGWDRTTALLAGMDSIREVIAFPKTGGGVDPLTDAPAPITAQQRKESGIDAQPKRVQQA

[2] = biological target: Shiga toxin 2 (Escherichia coli O157:H7) (UniProt P09385+P09386); experiment: E. coli 0.157:H7 Shiga Toxin SOP - stx2 screening assay; format: functional; design: scale not given: direction of the effect not stated beside the values; conditions: 30 µM

| SMILES | Percent Effect [1] [%] | Percent Effect [2] [%] |
| --- | --- | --- |
| CCN1CC(C(=O)NCc2ccccc2-n2cccn2)CC1=O (centres undefined) | 7.12 | 20.1 |
| COc1ccc(CNCC2CCN(CC(C)O)CC2)c2ccccc12 (centres undefined) | -5.41 | -33.8 |
| CS(=O)(=O)CC(=O)N1C[C@H]2CCC[C@@]2(COCc2ccccn2)C1 | 4.11 | -6.39 |
| O=C(c1cc[nH]n1)N1CCC(Nc2cccnn2)CC1 | -8.36 | -20.2 |
| Cc1noc(C)c1CCC(=O)N1CCN(CCn2cncn2)CC1 | 6.07 | -7.17 |
| CC1c2ncc(Cn3cncn3)n2CCN1C1CCOCC1 (centres undefined) | 2.5 | -1.95 |
| O=C(N1CCCC1)N1CCO[C@H]2[C@@H](Oc3ccccn3)CC[C@@H]21 | -4.07 | -9.25 |
| Cc1noc(C)c1C(=O)NCC(c1ccc(F)cc1)N(C)C (centres undefined) | 1.51 | 16 |
| N#Cc1cccnc1N1CCC2(CCCN(C3CCOCC3)C2=O)C1 (centres undefined) | -3.99 | -16.3 |
| CCc1nc(C2CCCN2CCn2cncn2)no1 (centres undefined) | 0.0232 | -0.231 |
| Cc1cnn(CC2CN(c3ncnc4ccsc34)CCO2)c1 (centres undefined) | -1.51 | -0.262 |
| COCc1nc(C(=O)N2CCCC2c2c(C)nn(C)c2C)cs1 (centres undefined) | -5.87 | -13.6 |
| CCc1nc(CN2CCOC(Cn3nc(C)nc3C)C2)no1 (centres undefined) | 3.17 | 28.4 |
| CCN(c1ccc(C(=O)N2CCCC2)cc1)S(=O)(=O)CC | 5.6 | -13.5 |
| COCC1CN(Cc2ccc(C)o2)Cc2cn(C)nc21 (centres undefined) | 11.7 | -13.2 |
| CCN1CC(C(=O)NCc2ccnc(-n3ccnc3C)c2)CC1=O (centres undefined) | -3.16 | -11.9 |
| c1csc(-c2nc(CNC3CCc4ncnn4C3)cs2)c1 (centres undefined) | -3.43 | -12.9 |
| O=S(=O)(C1CC1)N1CCO[C@H]2[C@H](OCCN3CCCC3)CC[C@@H]21 | 2.59 | -32.7 |
| Nc1nccc(NCc2cc3n(n2)CCCN(C(=O)C2CCC2)C3)n1 | 0.0228 | 1.54 |
| CCCn1ccc(C(=O)N2CCC(C)CC2)n1 | 3.36 | -27.6 |
| CS(=O)(=O)N1CCC(C(=O)NCCNc2ncccn2)CC1 | -0.962 | -1.12 |
| O=C(C1CCOCC1)N1CCC2(CC1)CC(Oc1ccccc1)CO2 (centres undefined) | -1.89 | 25.7 |
| CCn1cc(NC(=O)C2CCN(Cc3noc(C(C)C)n3)CC2)cn1 | 1.21 | -21.2 |
| CCOC(=O)c1sc2ccsc2c1CN | -0.321 | 42.1 |

| SMILES | Percent Effect [1] [%] | Percent Effect [2] [%] |
| --- | --- | --- |
| CC(=O)Nc1nc(C2CCN(C(C)=O)CC2)cs1 | -1.69 | -0.268 |
| CC(=O)NCC(=O)N1CCOC2(CCCN(c3cccnc3)C2)C1 (centres undefined) | 1.34 | -31.3 |
| N#Cc1ccc(NCCNc2ccc(C(F)(F)F)cn2)nc1 | -3.59 | 45.1 |
| O=C(Cn1nc2c(cc1=O)CSCC2)NC(Cc1ccccc1)C(=O)O (centres undefined) | 0.581 | -19.5 |
| CCOc1cccc2c1OCC(C(=O)NS(=O)(=O)c1ccc(Cl)cc1)=C2 | 0.459 | 17 |
| Cc1ccc(CN2CCC[C@]3(C(=O)O)CN(c4ncccn4)C[C@@H]3C2)o1 | 7.77 | -25.5 |
| COCC1c2c(cnn2C)CCN1Cc1ccoc1 (centres undefined) | 2.94 | -3.41 |
| CC(NC(=O)Cc1cccs1)c1nnc2n1CCCCC2 (centres undefined) | -4.69 | 5.32 |
| O=C(CN1CCC(c2ccnn2CCO)CC1)NCc1cccs1 | -1.91 | -10 |
| Cc1ccc(C)c(OCCN2CCC(N3CCNC3=O)CC2)c1 | 0.583 | -1.43 |
| O=C1C[C@H]2[C@@H](CCN2C(=O)Cc2cccs2)N1Cc1cccnc1 | -2.94 | -6.22 |
| Cc1nc(CN2CCCC(NCCc3ccccc3Cl)C2)no1 (centres undefined) | -1.91 | 10.1 |
| O=C1[C@H]2CC[C@H](CN(C3CSCCSC3)C2)N1Cc1cscn1 | 2.92 | -34.4 |
| Cc1csc(C2CCCN(C(=O)c3cc(Cl)c[nH]3)C2)n1 (centres undefined) | -3.61 | 29.7 |
| COc1cccc(N2CCN(Cc3ncc[nH]3)CC2=O)c1 | 0.446 | -4.16 |
| CCN(CCn1cccn1)Cc1nc(-c2ccccc2F)oc1C | -0.808 | -3.06 |
| Cn1ccc(C(=O)N2CCCC(n3cncn3)C2)cc1=O (centres undefined) | -4.15 | -5.76 |
| CCN1CC2(CC1=O)CN(Cc1cnn(C)c1)CCN(C(=O)C(C)C)C2 (centres undefined) | -1.53 | -10.1 |
| O=C(Cc1csc(-c2nnc[nH]2)n1)N1CCCC1Cn1cccn1 (centres undefined) | -4.54 | 5.43 |
| CCOc1cccc(CNc2ccccc2C(=O)OC)c1O | -5.37 | -53.6 |
| CC(C)c1nc(CN2CCN(CC3CCCO3)CC2)cs1 (centres undefined) | -0.404 | 12 |
| Fc1ccc(CN2CCCC(c3nnc(-c4cnccn4)o3)C2)cc1F (centres undefined) | 2.55 | -5.16 |
| CCN1CCC(NC(=O)CN2CCCC2Cn2nc(C)cc2C)CC1 (centres undefined) | -0.781 | 17.1 |
